PubChem BioAssay (NCATS)
Values without a mark were called inactive. Results filed as inconclusive are left out. Where a call stands in place of a potency, no number is given. Calls of active or inactive are those of the source. Calls follow the shape of the dose curve; as a rule, active = well fitted curve in the direction sought with a large enough effect; inconclusive = small, poorly fitted or top-dose-only effect, or another doubt; inactive = no such curve, though single readings can be large; an effect the other way counts as inactive or inconclusive.

Experiments:
[1] = target: Glutathione peroxidase 1 (Homo sapiens) (UniProt P07203); test: Primary qHTS Assay for Inhibitors of Recombinant Selenoprotein Glutathione Peroxidase 1 (GPX1) (AID 1845191); also: nearly all actives have a fitted effect of over 65% in size
In short: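 GR-coupled assay: compounds preincubated 30 min at room temperature with GPX1, then reaction started with CHP; final 10 nM GPX1, 1 mM GSH, 0.5 mM CHP, 0.5 mM NADPH, 100 nM GR, 0.01% BSA, pH 7.5 Tris buffer. NADPH fluorescence (340/450 nm) read at 0 and 15 min.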

[2] = target: Phospholipid hydroperoxide glutathione peroxidase GPX4 (Homo sapiens) (UniProt P36969); test: Primary qHTS Assay for Inhibitors of Recombinant Selenoprotein Glutathione Peroxidase 4 (GPX4) (AID 1845192); also: nearly all actives have a fitted effect of over 65% in size; as to activity change, negative = inhibition: series mostly up to about 50 µM
In short: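 GR-coupled assay: recombinant GPX4 preincubated 30 min with compound at room temperature; final 200 nM GPX4, 1 mM GSH, 0.5 mM cumene hydroperoxide, 0.5 mM NADPH, 100 nM GR, 0.01% BSA, pH 7.5 Tris. NADPH fluorescence (340/450 nm) read at 0 and 15 min.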

[3] = target: Luciferin 4-monooxygenase (Photinus pyralis) (UniProt P08659); test: Primary firefly luciferase (FLuc) qHTS assay for identification of artifact compounds. (AID 1845220); also: nearly all actives have a fitted effect of over 60% in size; also: potency is read from the fitted curve at half-maximal effect; as to activity change, negative = inhibition: series mostly up to about 54 µM
In short: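 Enzymatic FLuc inhibition assay: compounds pre-exposed to luciferin/ATP (10 uM each) for 15 min, then purified P. pyralis enzyme at 10 nM added. Read-out: luminescence at 5 min.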

[4] = system: Nanoluciferase (engineered Oplophorus gracilirostris luciferase); test: Primary Nanoluciferase (NLuc) qHTS assay for identification of artifact compounds. (AID 1845222);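 also: NLuc secreted into diluted conditioned medium of S16 cells; series mostly up to about 54 µM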
In short: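 S16 cell supernatant NLuc, 1:55; cpds qHTS; 15 min RT dark; Nano-Glo substrate 1:100, 5 min; luminescence; Hill fit of % inhibition.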

[5] = Primary redox qHTS assay for identification of artifact compounds. (AID 1845223)
In short: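 Amplex Red (25 uM) and HRP (250 mU/mL) in HBSS, with compounds for 15 min, then 250 uM DTT for 30 min, room temperature, dark. Fluorescence 525/598 nm read; normalized to DMSO and 10 uM DA3003; Hill fit.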

Sequence of Phospholipid hydroperoxide glutathione peroxidase GPX4 (Homo sapiens) (P36969 whole entry, looked up): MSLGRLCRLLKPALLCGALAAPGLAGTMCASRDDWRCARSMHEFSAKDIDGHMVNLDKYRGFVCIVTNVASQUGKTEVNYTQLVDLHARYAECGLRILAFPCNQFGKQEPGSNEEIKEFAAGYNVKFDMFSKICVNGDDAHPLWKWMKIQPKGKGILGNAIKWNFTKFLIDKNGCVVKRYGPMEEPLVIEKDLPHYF
Sequence of Glutathione peroxidase 1 (Homo sapiens) (P07203 whole entry, looked up): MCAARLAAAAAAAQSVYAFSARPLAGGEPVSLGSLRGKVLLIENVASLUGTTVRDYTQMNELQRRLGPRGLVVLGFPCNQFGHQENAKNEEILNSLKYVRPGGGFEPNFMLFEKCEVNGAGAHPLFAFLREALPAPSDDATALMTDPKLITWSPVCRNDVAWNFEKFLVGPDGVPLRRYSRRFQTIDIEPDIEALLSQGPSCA

Compound | Potency [1] | Potency [2] | Potency [3] | Potency [4] | Potency [5] | activity change, negative = inhibition [3] | activity, negative = inhibition [4] | redox activity (% of DA3003) [5]
O=C1C=CC(O)(/C=C/C(=O)OC[C@H]2O[C@@H](Oc3ccc(O)cc3)[C@H](O)[C@@H](O)[C@@H]2O)C=C1 | inactive | inactive | inactive | inactive | inactive |  |  | 
C=C1CCC2C(C)(C)CCC[C@]2(C)[C@H]1C/C=C(\CO)C(=O)C(=O)O (stereo not given in full) | inactive | inactive | inactive | inactive | inactive |  |  | 
C=CC(C)(C)c1[nH]c2cc3c(cc2c1CC1NC(=O)C2=CCCN2C1=O)C=CC(C)(C)O3 (stereo not given) | inactive | inactive | inactive | inactive | inactive |  |  | 
OC[C@H]1O[C@@H](OCCc2ccc(O)cc2)[C@H](O[C@@H]2OC[C@](O)(CO)[C@H]2O)[C@@H](O)[C@@H]1O | inactive | inactive | inactive | inactive | inactive |  |  | 
CC1(C)CC2C=C(C(=O)O)C3COC(=O)C(O)(CO)C23C1 (stereo not given) | inactive | inactive | inactive | inactive | inactive |  |  | 
C=C(CO)C12OC1C1(C)C(=CC2=O)C(O)C(O)CC1C (stereo not given) | inactive | inactive | inactive | inactive | inactive |  |  | 
COc1cc(C2Oc3c(OC)cc(CCCO)cc3C2CO)ccc1O[C@H]1O[C@H](C)[C@@H](O)[C@H](O)[C@@H]1O (stereo not given in full) | inactive | inactive | inactive | inactive | inactive |  |  | 
NCCCNc1ccc(Nc2nccc(Nc3cc(C4CC4)[nH]n3)n2)cc1 | inactive | inactive | inactive | inactive | inactive |  |  | 
N#CC(c1ccnc(OCc2ccc(CN3CCOCC3)cc2)n1)c1nc2ccccc2s1 (stereo not given) | inactive | inactive | 0.426 µM (active) | inactive | inactive |  |  | 
CCCCc1nc2cc(/C=C/C(=O)NO)ccc2n1CCN(CC)CC | inactive | inactive | inactive | inactive | inactive |  |  | 
CC(/C=C/C1=CC2=CC(=O)C(C)(O)C(O)C2=CO1)=C\C(C)CCO (stereo not given) | inactive | inactive | inactive | inactive | inactive |  |  | 
CC(O)/C=C/C1(O)C(C)C(O[C@@H]2O[C@H](CO)[C@@H](O)[C@H](O)[C@H]2O)C(O)CC1(C)C (stereo not given in full) | inactive | inactive | inactive | inactive | inactive |  |  | 
O=C(/C=C/c1ccccc1)OC[C@]12O[C@H]1[C@@H](O)[C@@H]1C=CO[C@@H](O[C@@H]3O[C@H](CO)[C@@H](O)[C@H](O)[C@H]3O)[C@@H]12 | inactive | inactive | inactive | inactive | inactive |  |  | 
Cc1onc(C(=O)N2CCN(C(c3ccc(Cl)cc3)c3ccc(Cl)cc3)CC2)c1[N+](=O)[O-] | inactive | inactive | inactive | inactive | inactive |  |  | 
CC1=C(COC2OC(CO)C(O)C(O)C2O)C(C(CO)C(=O)O)CC1 (stereo not given) | inactive | inactive | inactive | inactive | inactive |  |  | 
CC(=O)C=C=C1C(C)(C)CC(O[C@@H]2O[C@H](CO)[C@@H](O)[C@H](O)[C@H]2O)CC1(C)O (stereo not given in full) | inactive | inactive | inactive | inactive | inactive |  |  | 
CN=C(N)NCCCCC/C=C(/C)CC(C)C1OC(=O)C(C)C(O)/C=C/C(C)C(O)CC(O)C(C)C(O)CCC(C)C(O)CC2(O)OC(CC(OC(=O)CC(=O)O)CC(O)CC(O)C(C)C(O)/C(C)=C/CCC1C)CC(O)C2O (stereo not given) | inactive | inactive |  |  |  | -2.65% [at 11.6 µM] | -0.658% [at 11.6 µM] | -4.57% [at 11.5 µM]
COC(=O)C1=COC(OC2OC(CO)C(O)C(O)C2O)C2C1C=CC2(O)CO (stereo not given) | inactive | inactive | inactive | inactive | inactive |  |  | 
O=C(O)c1cc(-c2c(-c3ccccc3)nn3ccccc23)n[nH]c1=O | inactive | inactive | inactive | inactive | inactive |  |  | 
C=C[C@H]1[C@H](O[C@@H]2O[C@H](CO)[C@@H](O)[C@H](O)[C@H]2O)OC=C(C(=O)OC)[C@H]1C[C@@H]1c2cc(O)c(O)cc2CCN1C(C)=O | inactive | inactive | inactive | inactive | inactive |  |  | 
CC(C)[N+]1(C)C2CCC1CC(OC(=O)C(CO)c1ccccc1)C2 (stereo not given) | inactive | inactive | inactive | inactive | inactive |  |  | 
OC[C@H]1O[C@@H](Oc2cc(O)c3c(c2)O[C@@H](c2ccc(O)cc2)[C@H](O)C3)[C@H](O)[C@@H](O)[C@@H]1O | inactive | inactive | inactive | inactive | inactive |  |  | 
C=C1C(OC(C)=O)CCC2(C)CC3(OC)OC(=O)C(C)=C3CC12 (stereo not given) | inactive | inactive | inactive | inactive | inactive |  |  | 
O=C(/C=C/c1cccc(S(=O)(=O)Nc2ccccc2)c1)NO | inactive | inactive | inactive | inactive | inactive |  |  | 
C=C1OC2CC(C(=O)O)C=CC2NC1=O (stereo not given) | inactive | inactive | inactive | inactive | inactive |  |  | 
COc1cc2c(cc1OC)[C@@H]1[C@H](O)[C@@H](OC)C=C3CCN(C2)[C@H]31 | inactive | inactive | inactive | inactive | inactive |  |  | 

Compound | Potency [1] | Potency [2] | Potency [3] | Potency [4] | Potency [5] | activity change, negative = inhibition [3] | activity, negative = inhibition [4] | redox activity (% of DA3003) [5]
C/C=C/C=C/C(O)=C1\C(O)=C(C)C(=O)[C@@]2(C)OC(=O)[C@@](C)(NC(=O)/C=C/C(=O)O)[C@@H]12 | inactive | inactive | inactive | inactive | inactive |  |  | 
COc1cc(O)cc(/C=C/c2ccc(O[C@@H]3O[C@H](CO)[C@@H](O)[C@H](O)[C@H]3O)cc2)c1 | inactive | inactive | inactive | inactive | inactive |  |  | 
COc1ccc(-c2cnc3ccc(NCc4ccc(S(N)(=O)=O)cc4)nn23)cc1OC | inactive | inactive | inactive | inactive | inactive |  |  | 
CC(C)c1nc(-c2ccc(NC(=O)Nc3cccc(C(F)(F)F)c3)c3ccccc23)c2c(N)nccn12 | inactive | inactive | inactive | inactive | inactive |  |  | 
CN1c2ccccc2C(=O)N2CCC3c4ccccc4NC3C21 (stereo not given) | inactive | inactive | 10.5 µM (active) | inactive | inactive |  |  | 
C=C1C(O)C[C@@H]2C(C(=O)O)=CO[C@@H](O[C@@H]3O[C@H](CO)[C@@H](O)[C@H](O)[C@H]3OC(=O)c3ccc(O)cc3)[C@H]12 (stereo not given in full) | inactive | inactive | inactive | inactive | inactive |  |  | 
C=C1CCC2C(C)(C)C(O)CCC2(C)C1CCC(C)CCOC(C)=O (stereo not given) | inactive | inactive | inactive | inactive | inactive |  |  | 
CC1=CC(=O)CC2C1(O)CCC(C)C21CC(c2ccoc2)OC1=O (stereo not given) | inactive | inactive | inactive | inactive | inactive |  |  | 
OC[C@H]1O[C@@H](O[C@H]2[C@H](OCc3ccccc3)O[C@H](CO[C@@H]3OC[C@@H](O)[C@H](O)[C@H]3O)[C@@H](O)[C@@H]2O)[C@H](O)[C@@H](O)[C@@H]1O | inactive | inactive | inactive | inactive | inactive |  |  | 
Cc1cc(C(N)=O)ccc1-n1c(CCC(=O)O)ccc1-c1ccc(-n2ccnc2)cc1 | inactive | inactive | inactive | inactive | inactive |  |  | 
COc1ccc([C@@]2(O)c3c(ccc4c3OC(C)(CCC=C(C)C)C=C4)NC(=O)[C@@H]2OC)cc1 (stereo not given in full) | inactive | inactive | inactive | inactive | inactive |  |  | 
C=C1C(O)CC2C(C(=O)O)=COC(O[C@@H]3O[C@H](COC(=O)/C=C/c4ccc(O)cc4)[C@@H](O)[C@H](O)[C@H]3O)C12 (stereo not given in full) | inactive | inactive | inactive | inactive | inactive |  |  | 
C=C[C@]1(C)C[C@H](O)[C@@H]2[C@H](OC(=O)[C@@H]2C)C1/C(C)=C/O[C@@H]1O[C@H](CO)[C@@H](O)[C@H](O)[C@H]1O (stereo not given in full) | inactive | inactive | inactive | inactive | inactive |  |  | 
COc1ncc(Nc2ncc([C@@H](C)N3CCN(S(C)(=O)=O)CC3)cc2-c2nc(C)nc(N)n2)cc1F | inactive | inactive | inactive | inactive | inactive |  |  | 
COc1ccc(-c2c(-c3cc(C(=O)O)ccn3)ncn2C)cc1 | inactive | inactive | inactive | inactive | inactive |  |  | 
C=CC1(C)C=C2C(=O)OC(=O)C3=C(CCCC3(C)C)C2(O)CC1 (stereo not given) | inactive | inactive | inactive | inactive | inactive |  |  | 
O=S(=O)(c1ccc(S(=O)(=O)n2cnc3ccccc32)cc1)N1CCCCCC1 | inactive | inactive | inactive | inactive | inactive |  |  | 
C=CCC1=C[C@]2(OC)[C@H](C)[C@@H](c3ccc(O)c(OC)c3)O[C@]2(OC)CC1=O | inactive | inactive | inactive | inactive | inactive |  |  | 
CC(C)C1=CC2C(CC[C@]2(C)O)[C@](C)(O)CC1 (stereo not given in full) | inactive | inactive | inactive | inactive | inactive |  |  | 
CC(=O)NC1C(OC(C)(C)C2CCC3(C)C=C(C4CCC5C4(C)CC(O)C4OC(C(C)(C)O)CCC45C)CCC3O2)OC(CO)C(O)C1O (stereo not given) | inactive | inactive | inactive | inactive | inactive |  |  | 
c1cc(Nc2cc(C3CC3)[nH]n2)nc(Nc2ccc3nc[nH]c3c2)n1 | inactive | inactive | inactive | inactive | inactive |  |  | 
Cc1ccc(S(=O)(=O)Nc2ccccc2N2CCCCC2)s1 | inactive | inactive | inactive | inactive | inactive |  |  | 
c1cc(OCCCN2CCCCC2)ccc1CN1CCCCC1 | inactive | inactive | inactive | inactive | inactive |  |  | 
CCOc1cc(N2CCC(O)CC2)ccc1Nc1ncc2c(n1)N(C1CCCC1)CCC(=O)N2C | inactive | inactive | inactive | inactive | inactive |  |  | 
COc1ccc(/C=C\C(=O)O)c(O[C@@H]2O[C@H](CO)[C@@H](O)[C@H](O)[C@H]2O)c1 | inactive | inactive | inactive | inactive | inactive |  |  | 
COC1=CC(=O)CC(C)C12Oc1cc(OC)cc(O)c1C2=O (stereo not given) | inactive | inactive | inactive | inactive | inactive |  |  | 
